From the supplement of paper PMC12819154, “High-throughput peptide-centric local stability assay extends protein–ligand identification to membrane proteins, tissues and bacteria” (Nature Structural & Molecular Biology, 2025)

compound: Nc1ncnc2c1ncn2[C@@H]1O[C@H](COP(=O)(O)OP(=O)(O)OP(=O)(O)O)[C@@H](O)[C@H]1O [adenosine 5'-triphosphate]; assay: log2 fold change of tryptic peptide abundance, ligand vs vehicle (limited proteolysis) (log2 ratio); higher = more trypsin-susceptible (destabilized); details: ligand concentration: 5 mM; sample: E. coli desalted lysate; replicate design: treated before aliquoting
Method: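 HT-PELSA: desalted E. coli K-12 BW25113 lysate (with 12 mM MgCl2) incubated with 5 mM ATP (pH 7) or water for 30 min at 25 C, then a 4 min trypsin pulse at 22 C. Peptides were quantified by DIA-MS (4 replicates). Value is the peptide log2 fold change (treated/control); negative = stabilized. Scale: negative = ligand-stabilized region.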
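Note: lysate desalted by size exclusion to strip endogenous ATP, peptide intensities built from DIA-NN precursor signals, and peptides missing any value discarded before comparison.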

Sequence of UniProt P15043 (P15043 whole entry): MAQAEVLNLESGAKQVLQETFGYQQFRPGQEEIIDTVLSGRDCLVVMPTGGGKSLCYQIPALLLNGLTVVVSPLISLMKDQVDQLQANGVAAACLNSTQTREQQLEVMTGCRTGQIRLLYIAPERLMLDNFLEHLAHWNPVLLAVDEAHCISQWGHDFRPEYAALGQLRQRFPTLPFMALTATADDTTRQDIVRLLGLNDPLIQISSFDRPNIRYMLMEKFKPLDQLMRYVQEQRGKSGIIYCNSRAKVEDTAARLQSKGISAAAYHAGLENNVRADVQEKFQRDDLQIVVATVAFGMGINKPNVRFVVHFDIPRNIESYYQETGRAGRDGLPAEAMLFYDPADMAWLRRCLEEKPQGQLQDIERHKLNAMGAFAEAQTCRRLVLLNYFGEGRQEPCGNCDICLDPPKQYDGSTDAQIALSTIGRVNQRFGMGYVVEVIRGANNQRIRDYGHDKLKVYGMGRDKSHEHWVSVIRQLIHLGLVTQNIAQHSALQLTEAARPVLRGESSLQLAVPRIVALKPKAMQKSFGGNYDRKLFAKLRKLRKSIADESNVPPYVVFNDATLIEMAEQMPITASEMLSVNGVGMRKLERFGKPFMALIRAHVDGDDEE
Sequence of UniProt P00887 (P00887 whole entry): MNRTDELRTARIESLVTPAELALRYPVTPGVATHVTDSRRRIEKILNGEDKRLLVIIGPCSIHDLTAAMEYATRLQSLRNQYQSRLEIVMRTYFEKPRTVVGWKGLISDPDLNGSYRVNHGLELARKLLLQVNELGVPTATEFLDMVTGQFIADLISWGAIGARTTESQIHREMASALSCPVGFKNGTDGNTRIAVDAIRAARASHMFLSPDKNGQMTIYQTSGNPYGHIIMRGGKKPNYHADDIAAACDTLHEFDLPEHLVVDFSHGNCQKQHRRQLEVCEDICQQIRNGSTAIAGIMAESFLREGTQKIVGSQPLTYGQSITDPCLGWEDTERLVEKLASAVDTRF
Sequence of UniProt P64636 (P64636 whole entry): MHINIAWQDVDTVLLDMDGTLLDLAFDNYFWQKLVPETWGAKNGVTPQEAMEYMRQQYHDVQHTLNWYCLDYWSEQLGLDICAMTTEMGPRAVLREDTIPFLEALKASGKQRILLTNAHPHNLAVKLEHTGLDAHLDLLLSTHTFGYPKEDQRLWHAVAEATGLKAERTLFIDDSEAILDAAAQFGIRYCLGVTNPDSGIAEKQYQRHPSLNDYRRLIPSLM
Sequence of UniProt P0AFZ1 (P0AFZ1 whole entry): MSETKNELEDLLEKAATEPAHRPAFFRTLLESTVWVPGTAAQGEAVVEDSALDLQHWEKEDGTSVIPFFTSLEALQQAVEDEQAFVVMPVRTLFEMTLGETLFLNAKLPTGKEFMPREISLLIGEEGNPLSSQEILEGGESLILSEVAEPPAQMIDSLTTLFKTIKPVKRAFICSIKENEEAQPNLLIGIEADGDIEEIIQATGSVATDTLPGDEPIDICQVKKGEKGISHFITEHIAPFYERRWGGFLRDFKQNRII
Sequence of UniProt P36999 (P36999 whole entry): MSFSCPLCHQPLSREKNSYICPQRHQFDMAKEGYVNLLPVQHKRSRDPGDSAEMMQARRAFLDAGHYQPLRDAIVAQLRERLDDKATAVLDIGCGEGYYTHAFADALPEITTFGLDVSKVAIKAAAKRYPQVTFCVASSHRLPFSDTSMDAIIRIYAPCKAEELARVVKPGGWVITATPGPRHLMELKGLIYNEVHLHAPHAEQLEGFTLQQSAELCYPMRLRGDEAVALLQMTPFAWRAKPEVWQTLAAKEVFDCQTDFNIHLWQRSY
Sequence of UniProt P36995 (P36995 whole entry): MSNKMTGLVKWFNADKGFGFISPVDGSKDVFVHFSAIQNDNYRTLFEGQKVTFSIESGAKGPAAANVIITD
Sequence of UniProt P08957 (P08957 whole entry): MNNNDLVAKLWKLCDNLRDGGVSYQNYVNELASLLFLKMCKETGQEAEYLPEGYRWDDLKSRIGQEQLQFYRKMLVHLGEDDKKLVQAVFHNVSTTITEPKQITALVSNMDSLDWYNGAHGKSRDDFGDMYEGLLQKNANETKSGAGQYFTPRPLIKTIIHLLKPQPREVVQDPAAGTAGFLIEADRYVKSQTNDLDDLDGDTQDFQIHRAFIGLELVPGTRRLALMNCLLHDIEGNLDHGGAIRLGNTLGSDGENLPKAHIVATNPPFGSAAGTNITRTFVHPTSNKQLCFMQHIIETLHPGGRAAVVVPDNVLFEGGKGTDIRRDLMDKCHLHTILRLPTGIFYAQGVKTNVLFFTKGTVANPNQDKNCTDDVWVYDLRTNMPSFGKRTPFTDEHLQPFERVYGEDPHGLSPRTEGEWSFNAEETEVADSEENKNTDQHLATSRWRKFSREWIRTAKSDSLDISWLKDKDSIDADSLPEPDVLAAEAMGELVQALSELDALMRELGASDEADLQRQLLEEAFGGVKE
Sequence of UniProt P04425 (P04425 whole entry): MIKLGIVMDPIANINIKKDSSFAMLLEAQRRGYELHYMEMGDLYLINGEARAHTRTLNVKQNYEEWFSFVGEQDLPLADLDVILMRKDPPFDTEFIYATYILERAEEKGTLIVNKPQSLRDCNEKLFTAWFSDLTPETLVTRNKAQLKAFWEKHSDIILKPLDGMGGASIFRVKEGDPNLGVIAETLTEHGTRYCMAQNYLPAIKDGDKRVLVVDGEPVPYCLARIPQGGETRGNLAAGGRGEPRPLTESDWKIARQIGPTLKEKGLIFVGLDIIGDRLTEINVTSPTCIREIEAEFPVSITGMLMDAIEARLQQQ
Sequence of UniProt P18776 (P18776 whole entry): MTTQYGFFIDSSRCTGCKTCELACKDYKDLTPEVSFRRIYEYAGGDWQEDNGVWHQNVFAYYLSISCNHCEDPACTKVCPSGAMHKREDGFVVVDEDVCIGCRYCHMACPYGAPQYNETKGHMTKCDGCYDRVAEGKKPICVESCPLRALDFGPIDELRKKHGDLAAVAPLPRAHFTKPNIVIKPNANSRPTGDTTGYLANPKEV
Sequence of UniProt P0ADV7 (P0ADV7 whole entry): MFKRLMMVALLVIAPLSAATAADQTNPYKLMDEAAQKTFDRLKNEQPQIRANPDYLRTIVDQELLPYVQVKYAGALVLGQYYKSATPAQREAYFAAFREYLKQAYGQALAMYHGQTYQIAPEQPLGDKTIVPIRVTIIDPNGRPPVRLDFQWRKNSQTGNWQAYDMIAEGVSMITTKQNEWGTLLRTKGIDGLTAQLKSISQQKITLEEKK
Sequence of UniProt P23865 (P23865 whole entry): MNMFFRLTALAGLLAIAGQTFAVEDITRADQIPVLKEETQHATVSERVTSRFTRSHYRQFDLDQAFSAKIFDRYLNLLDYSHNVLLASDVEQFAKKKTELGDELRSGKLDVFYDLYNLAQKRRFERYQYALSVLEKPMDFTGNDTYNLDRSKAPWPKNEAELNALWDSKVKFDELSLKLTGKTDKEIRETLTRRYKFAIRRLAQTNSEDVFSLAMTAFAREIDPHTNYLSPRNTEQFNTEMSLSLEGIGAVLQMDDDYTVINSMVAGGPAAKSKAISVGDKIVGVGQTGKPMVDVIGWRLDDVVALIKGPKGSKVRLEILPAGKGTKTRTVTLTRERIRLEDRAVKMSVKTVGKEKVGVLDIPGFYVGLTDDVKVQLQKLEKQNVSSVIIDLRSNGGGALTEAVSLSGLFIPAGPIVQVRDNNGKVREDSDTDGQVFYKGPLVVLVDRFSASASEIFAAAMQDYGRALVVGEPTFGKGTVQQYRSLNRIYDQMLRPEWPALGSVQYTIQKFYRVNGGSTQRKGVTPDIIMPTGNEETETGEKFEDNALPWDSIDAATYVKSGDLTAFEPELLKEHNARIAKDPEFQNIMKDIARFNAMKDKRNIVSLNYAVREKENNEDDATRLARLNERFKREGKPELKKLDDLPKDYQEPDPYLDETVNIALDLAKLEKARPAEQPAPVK
Sequence of UniProt P22106 (P22106 whole entry): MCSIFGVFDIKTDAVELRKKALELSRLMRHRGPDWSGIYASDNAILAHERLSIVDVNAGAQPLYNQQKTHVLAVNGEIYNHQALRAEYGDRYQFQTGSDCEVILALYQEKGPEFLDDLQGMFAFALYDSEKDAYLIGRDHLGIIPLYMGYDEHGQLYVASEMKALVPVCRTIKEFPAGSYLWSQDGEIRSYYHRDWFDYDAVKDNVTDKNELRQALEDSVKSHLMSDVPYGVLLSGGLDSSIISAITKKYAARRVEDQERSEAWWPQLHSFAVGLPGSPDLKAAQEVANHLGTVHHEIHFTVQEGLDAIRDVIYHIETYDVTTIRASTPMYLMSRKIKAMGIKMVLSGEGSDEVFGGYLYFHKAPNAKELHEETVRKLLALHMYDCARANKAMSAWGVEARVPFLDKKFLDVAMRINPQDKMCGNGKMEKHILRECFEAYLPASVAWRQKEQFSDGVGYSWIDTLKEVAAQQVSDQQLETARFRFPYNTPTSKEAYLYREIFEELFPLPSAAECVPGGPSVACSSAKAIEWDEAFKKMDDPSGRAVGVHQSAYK

| Target | log2 fold change |
| --- | --- |
| UniProt P23865 (peptide sequence: VRLEILPAGK, peptide start residue: 315) | 1.04 |
| UniProt P15043 (peptide sequence: FGKPFMALIR, peptide start residue: 591) | 0.672 |
| UniProt P00887 (peptide sequence: YPVTPGVATHVTDSRR, peptide start residue: 25) | -0.488 |
| UniProt P64636 (peptide sequence: EDTIPFLEALK, peptide start residue: 96) | 0.412 |
| UniProt P18776 (peptide sequence: PICVESCPLR, peptide start residue: 139) | -1.14 |
| UniProt P04425 (peptide sequence: GTLIVNKPQSLR, peptide start residue: 109) | -1.9 |
| UniProt P0ADV7 (peptide sequence: LKNEQPQIR, peptide start residue: 42) | 0.525 |
| UniProt P36995 (peptide sequence: VTFSIESGAK, peptide start residue: 51) | -0.289 |
| UniProt P22106 (peptide sequence: QALEDSVK, peptide start residue: 214) | -0.816 |
| UniProt P36999 (peptide sequence: RYPQVTFCVASSHR, peptide start residue: 128) | -0.656 |
| UniProt P0AFZ1 (peptide sequence: NELEDLLEK, peptide start residue: 6) | 0.67 |
| UniProt P08957 (peptide sequence: SRIGQEQLQFYR, peptide start residue: 61) | 1.09 |
